Assay results taken from PubChem BioAssay AID485288 (Southern Research Specialized Biocontainment Screening …, 2010).
Results with a measured potency or affinity are listed apart. Activity calls are given as the source filed them. The rule behind the calls is not given here.

Molecular target: Large T antigen (Simian virus 40) (UniProt P03070)
Test: SV40 large T antigen ATPase inhibitors, SAR follow-up, biochemical, ADP-Hunter detection, purified TAg, synthesized compounds, set 3 (AID 485288)

Chain of Large T antigen (Simian virus 40) (P03070 whole entry, looked up): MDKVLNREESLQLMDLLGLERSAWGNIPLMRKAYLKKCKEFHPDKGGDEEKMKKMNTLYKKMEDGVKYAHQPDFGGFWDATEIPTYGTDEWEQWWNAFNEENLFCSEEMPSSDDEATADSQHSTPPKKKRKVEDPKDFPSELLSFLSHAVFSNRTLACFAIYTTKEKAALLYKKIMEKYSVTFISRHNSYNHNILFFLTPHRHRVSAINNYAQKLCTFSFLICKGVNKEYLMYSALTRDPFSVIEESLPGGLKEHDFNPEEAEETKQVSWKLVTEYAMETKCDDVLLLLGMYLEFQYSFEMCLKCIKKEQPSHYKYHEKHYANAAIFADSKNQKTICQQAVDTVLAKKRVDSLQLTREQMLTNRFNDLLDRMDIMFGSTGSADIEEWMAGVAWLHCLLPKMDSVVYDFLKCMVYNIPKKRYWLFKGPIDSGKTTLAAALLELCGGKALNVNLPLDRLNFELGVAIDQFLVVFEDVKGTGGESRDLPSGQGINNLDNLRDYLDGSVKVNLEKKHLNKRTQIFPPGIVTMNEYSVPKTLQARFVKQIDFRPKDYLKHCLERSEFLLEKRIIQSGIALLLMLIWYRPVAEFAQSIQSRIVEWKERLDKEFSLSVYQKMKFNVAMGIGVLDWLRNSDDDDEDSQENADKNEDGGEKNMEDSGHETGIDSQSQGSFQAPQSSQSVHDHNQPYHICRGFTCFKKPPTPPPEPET

SMILES | outcome
Cc1cc(C(C)(C)c2ccc(O)c(C)c2)ccc1O | inactive
CC(C)(c1ccccc1)c1ccc(O)cc1 | inactive
